This is a sample that favours compounds with a hit; in the whole collection about 9% have one here.
ALOX12 inh: blocks human arachidonate 12S-lipoxygenase; purified 12hLO, xylenol orange hydroperoxide absorbance; Potency, µM (highest dose often 108 µM), without a hit: at the top dose activity change, negative = inhibition, hits mostly inhibitors; 580,000 compounds, 1.1% hits; AID 1671190; further: on the % scale 0 is the no-effect control and ±100 the full control effect
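Purified human 12hLO (150 nM final) in 25 mM Hepes, 0.01% Triton X-100, pH 7.0 was preincubated 15 min at room temperature with compound. Then 40 uM arachidonic acid was added, 30 min. Hydroperoxide was read by Fe-XO absorbance ratio 573/405 nm.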
G9a inh: G9a (human) methyltransferase inhibition. Q96KQ7. G9a H3K9 monomethylation, AlphaScreen, 2 h. Potency, µM (titrated, usually from 102 µM), for inactives: top-dose activity, negative = inhibition, actives largely listed as inhibitors. 350,000 compounds, 8.8% hits. AID 504332; further: on the % scale 0 is the no-effect control and ±100 the full control effect; nearly all actives have a fitted effect of over 75% in size
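Quantitative HTS format: methyltransferase activity on a biotin-tagged H3K9 peptide is measured by AlphaScreen, using a rabbit anti-monomethyl-H3K9 antibody with streptavidin donor and anti-IgG acceptor beads. Final levels are 20 nM enzyme, 500 nM peptide, 20 uM SAM; 2 h RT.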
JMJD2A Tudor inh: inhibitors of human JMJD2A Tudor domain | Potency, µM (highest dose often 114 µM), inactives show top-dose activity change, negative = inhibition, hits mostly inhibitors | O75164 | AID 504339 | AlphaScreen JMJD2A-Tudor / H3K4me3 peptide binding | 390,000 compounds, 4.4% hits; further: on the % scale 0 is the no-effect control and ±100 the full control effect; nearly all actives have a fitted effect of over 50% in size
HP1b chromo inh: inhibitors of HP1-beta chromodomain binding to methylated histone tails; 390,000 compounds, 0.56% hits; P83916; AlphaScreen HP1-beta / biotin-H3K9me3 peptide binding; AID 540317; Potency, µM (highest dose often 114 µM), for the others: top-dose activity change, negative = inhibition, hits mostly inhibitors; further: nearly all actives have a fitted effect of over 70% in size
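HP1-beta protein (50 nM final) preincubated 30 min at room temperature with biotinylated H3(1-18)K9me3 peptide (50 nM) in PBS pH 7.4, 0.01% Tween-20, then compound added for 30 min. AlphaScreen streptavidin donor/nickel chelate acceptor beads (10 ug/mL final), 30 min dark, luminescence read.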
PLK1 PBD block: blocks phosphopeptide binding to human PLK1 polo-box domain; P53350; Plk1 PBD binding of FITC phosphopeptide, fluorescence polarization; Potency, µM, for inactives: max response, negative = inhibition, actives largely listed as inhibitors; 360,000 compounds, 2.8% hits; AID 720504; further: series mostly up to about 57 µM; on the % scale 0 is the no-effect control and ±100 the full control effect; nearly all actives have a fitted effect of over 65% in size
Target sequence (P53350 whole entry, looked up, the tested form may be a part): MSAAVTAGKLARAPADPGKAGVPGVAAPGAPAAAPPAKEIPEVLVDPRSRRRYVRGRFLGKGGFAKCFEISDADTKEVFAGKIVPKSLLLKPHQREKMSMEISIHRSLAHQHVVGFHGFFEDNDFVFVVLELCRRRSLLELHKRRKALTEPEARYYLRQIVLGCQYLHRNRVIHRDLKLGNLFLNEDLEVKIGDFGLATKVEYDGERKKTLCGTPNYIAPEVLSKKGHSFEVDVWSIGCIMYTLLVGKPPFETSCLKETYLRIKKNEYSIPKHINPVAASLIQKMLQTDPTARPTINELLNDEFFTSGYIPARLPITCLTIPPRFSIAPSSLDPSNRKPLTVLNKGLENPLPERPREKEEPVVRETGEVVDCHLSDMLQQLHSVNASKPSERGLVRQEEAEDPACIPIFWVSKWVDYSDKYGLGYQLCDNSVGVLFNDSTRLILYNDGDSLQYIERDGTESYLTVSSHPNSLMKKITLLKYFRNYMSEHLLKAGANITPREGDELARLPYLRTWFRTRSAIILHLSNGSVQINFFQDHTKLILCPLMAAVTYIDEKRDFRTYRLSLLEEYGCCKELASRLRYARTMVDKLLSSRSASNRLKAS
BAZ2B block: BAZ2B (human) inhibition; Q9UIF8; AlphaScreen BAZ2B-H3K14Ac peptide displacement; Potency, µM (highest dose often 114 µM), for the others: at the top dose activity change, negative = inhibition, actives largely listed as inhibitors; 360,000 compounds, 4.4% hits; AID 504333; further: on the % scale 0 is the no-effect control and ±100 the full control effect; nearly all actives have a fitted effect of over 60% in size
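AlphaScreen displacement of biotin-H3(5-23)K14Ac peptide (50 nM final) from BAZ2B (50 nM final) in PBS pH 7.4, 0.01% Tween-20; complex preformed 30 min RT, then compounds (top 110 uM) 30 min RT, beads 20 min dark.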
* = called active by the depositor; u = inconclusive; x = not tested or not shown; [ ] = another dose, or the depositor's remark. The call rests on the fitted dose curve; in most records, active means well fitted curve in the direction sought with a large enough effect; inconclusive means small, poorly fitted or top-dose-only effect, or another doubt; inactive means no such curve, though single readings can be large; an effect the other way counts as inactive or inconclusive. Potency means the concentration at half of the fitted maximal effect.

SMILES | ALOX12 inh | G9a inh | JMJD2A Tudor inh | HP1b chromo inh | PLK1 PBD block | BAZ2B block
COc1ccc(N2CCN(c3oc(COc4ccccc4Cl)nc3C#N)CC2)cc1 | u | 10µM* | u | u | -2% | 7.9µM*
CCCCn1c(O)c(N=NC(=O)c2ccco2)c2ccccc21 | -18% | -6%[59 µM] | u | u | 19µM* | u
C#CCN(C[C@H]1[C@H](OC(=O)NC2CC2)[C@H](OC(=O)NC2CC2)C[C@H]2C(=O)N(c3ccccc3)C(=O)[C@@H]12)S(=O)(=O)c1ccc(C)cc1 | -46% | x | x | x | -2% | x
Cc1nc2ccccn2c1C(=O)NNC(=S)Nc1ccccc1 | 115% | -130%[59 µM] | -12% | 36% | -13% | -17%
CCN(CC)C(=O)CSc1nc2ccsc2c(=O)n1CCCC(=O)NCCc1ccc(S(N)(=O)=O)cc1 | 6% | 8% | u | u | 3.8µM* | x
Nc1ccc(OC(=O)Nc2ccc(O)cc2)cc1 | u | u | u | -3% | -4% | -8%
O=C(CC1CCCN(c2cn[nH]c(=O)c2)C1)NCc1cc(F)cc(F)c1 (configuration not stated) | 24% | x | x | x | x | x
O=C(NCc1ccccc1)C(c1ccc(C(F)(F)F)cc1)n1c(=O)c(-c2ccco2)nc2ccccc21 (configuration not stated) | 5µM* | x | x | x | -21% | x
CCNc1nc2c(c(=O)n(C)c(=O)n2C)n1CCCc1ccccc1 | 2% | 24%[59 µM] | u | 17% | 3.4µM* | -24%
Cc1ccc(C(=O)Nc2ccc(N3CCN(C(=O)c4ccco4)CC3)cc2)cc1 | 1% | 2% | 79µM* | -7% | u | -28%
COC(=O)c1ccccc1C(=O)c1cccc2ccccc12 | 13% | 71% | 34% | 76% | -15% | 15%
COc1ccc(Nc2nc(N)nc(CN3CCc4ccccc4C3)n2)cc1 | 481% | u | u | 16% | u | 50µM*
CCN1CCN(CC#CCOc2ccccc2OC)CC1 | u | -47%[0.501 µM] | 0.79µM* | u | -2% | 22µM*
O=C(Cc1cc(=O)oc2cc(O)ccc12)NCC1CCC(C(=O)O)CC1 (configuration not stated) | 6% | 15% | u | 77% | -15% | -1%
CC[n+]1c(C)sc2cc(OC)ccc21 | u | 25µM* | -10% | 28% | -19% | -18%
CCN(CC)C(=O)c1csc(Nc2cccc3ccccc23)n1 | u | 40µM* | -30% | 6% | -11% | u
O=C(CSc1cccc[n+]1[O-])c1cccs1 | -23% | 18µM* | -9% | 15% | 24µM* | -12%
O=C(CCNS(=O)(=O)c1ccc(Br)cc1)NC1CCCCC1 | -13% | u | 1% | 38% | -8% | 11%
CCc1cc(C(=O)OC)c(NC(=O)CCC(=O)O)s1 | 0% | 14µM* | -12% | u | 30µM* | 8%
O=S(=O)(NC1CC1)c1ccc(S(=O)(=O)N(Cc2ccccn2)C2CC2)cc1 | 12% | 71µM* | -2% | 12% | -13% | -25%
O=C(Cn1cccc1C(=O)c1ccccc1)NCCCN1CCc2ccccc2C1 | -7% | -34% | 4% | 34% | 2% | 8%
Cc1ccc(S(=O)(=O)N2[C@@H](c3ccc(Cl)cc3)C(C(=O)O)=CC[C@H]2c2ccc(Cl)cc2)cc1 | u | -3%[2.33 µM] | -19% | 12% | u | -30%
CCCc1cc(Nc2cccc(OC)c2)n2ncnc2n1 | -16% | -32%[59 µM] | -25% | 0% | -4% | -4%
COc1cc(C(=O)Nc2cc(C(F)(F)F)ccc2Cl)cc(OC)c1OC | 5% | x | -5% | 32% | -1% | -3%
[O-]/[N+](=C\c1cccc(Br)c1)c1ccccc1 | u | 40µM* | -15% | 14% | -10% | 27%
SMILES | ALOX12 inh | G9a inh | JMJD2A Tudor inh | HP1b chromo inh | PLK1 PBD block | BAZ2B block
CCCn1nnnc1NC(=O)c1ccc(C)cc1Cl | -1% | 22µM* | u | 41% | -7% | 56µM*
Fc1ccccc1CCNc1c2c(nc3ncnn13)CCCC2 | -20% | 50µM* | -7% | 47% | 2% | -4%
Fc1cccc(F)c1/C=N/N1CCOCC1 | -8% | -44% | -9% | 21% | 1% | x
CCN(CC)C(=O)Oc1ccc2c(c1)O/C(=C\c1ccco1)C2=O | u | 25µM* | u | -19% | -6% | 40µM*
CCSc1nc2c(c(=O)[nH]c(=O)n2C)n1CC(O)COc1ccccc1C (configuration not stated) | u | 16µM* | -3% | -27% | 27µM* | -15%
COCCSc1nnc(NC(=O)Cc2cccs2)s1 | u | u | -23% | 20% | -8% | 8%
Cc1ccc(C(=O)NC(=S)Nc2ccc(S(=O)(=O)N3CCN(C)CC3)cc2)cc1 | u | u | u | u | u | -9%[57.1 µM]
NC(=O)C[C@@H]1NC(=O)[C@H](CCC(=O)O)NC(=O)c2cc([N+](=O)[O-])cc(I)c2OCC[C@@H](C(N)=O)NC1=O | x | 28µM* | -26% | 6% | -14% | -35%
COc1cccc(OC)c1OCCCCN1CCCC1 | u | u | 7.9µM* | u | -5% | u
O=C(O)CNS(=O)(=O)c1ccc2[nH]c(=O)c(=O)[nH]c2c1 | -7% | 56µM* | -15% | 19% | -12% | -5%
CN1CCN(Cc2nc(C3(O)CCN(Cc4ccccc4C(F)(F)F)CC3)cs2)CC1 | 25% | x | x | x | x | x
O=C(NCc1ccc(-c2nc3ccccc3s2)o1)c1ccccc1Br | -21% | x | x | x | x | x
COc1ccc(N2CCN(C(=O)c3ccc4[nH]c(C)c(C)c4c3)CC2)cc1 | 11% | 18%[12.7 µM] | -5% | 31% | 7% | 40µM*
CCOc1ccccc1NC(=O)NC(CC)c1c(-n2cccc2)sc2c1CCN(C)C2 (configuration not stated) | u | u | -32% | 6% | x | -23%
Cn1c(SCc2n[nH]c(=S)o2)nnc1-c1ccccc1 | -11% | u | u | 30% | -20% | 1%
CCN(CC)CCNC(=O)c1ccc(NC(=O)c2ccc(C(=O)c3ccccc3)cc2)cc1 | x | 7.1µM* | -15% | 7% | 3% | -17%
Cc1ccc(S(=O)(=O)c2ccccc2)cc1S | x | 3.5µM* | x | x | x | 4%
Cc1ccc(C(=O)NCC(c2cccnc2)N2CCc3ccccc3C2)cc1C (configuration not stated) | 2% | u | u | 7% | x | 13µM*
C=CCN(c1ccc(C(=O)Nc2cccc([N+](=O)[O-])c2)cc1)S(C)(=O)=O | 2% | x | 1%[11.4 µM] | 11% | -24% | 0%
O=C(C[C@@H]1C[C@H]2O[C@H](CNC3Cc4ccccc4C3)[C@@H](O)[C@H]2O1)N1CCC(F)(F)C1 | 3%[176 µM] | x | x | x | x | x

Screens from PubChem.
